Data taken from the supplement of paper PMC10849652.
Of roughly 7,900 targets only a part is listed; those with a hit were picked by preference. About 0.6% of all pairs of compound and target were hits.

Each target was assayed with CCCS(=O)(=O)Nc1ccc(F)c(C(=O)c2c[nH]c3ncc(-c4ccc(Cl)cc4)cc23)c1F [vemurafenib] (assay: log2 fold change, soluble protein after heating vs DMSO (PISA); higher = thermal stabilisation; K562 cells, 10 uM, 30 min; active = over 0.2 and 3.5 SD of the protein, either way, in both replicates (recomputed)).
Summary of the method: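 Aliquots of K562 cells (2×10^6 cells/mL) treated with 10 μM compound for 30 min were heated for 3 min over 48°C-58°C. After pooling and extraction in PBS with 0.5% NP-40 at 4°C, soluble protein from a 21,000xg, 90 min spin was quantified by TMTpro 16plex LC-MS/MS with channel sums equalised. Thermal stability is expressed against control samples, from duplicates, as a log2 fold change.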

Chain of UniProt Q86UU1 (Q86UU1 whole entry, looked up): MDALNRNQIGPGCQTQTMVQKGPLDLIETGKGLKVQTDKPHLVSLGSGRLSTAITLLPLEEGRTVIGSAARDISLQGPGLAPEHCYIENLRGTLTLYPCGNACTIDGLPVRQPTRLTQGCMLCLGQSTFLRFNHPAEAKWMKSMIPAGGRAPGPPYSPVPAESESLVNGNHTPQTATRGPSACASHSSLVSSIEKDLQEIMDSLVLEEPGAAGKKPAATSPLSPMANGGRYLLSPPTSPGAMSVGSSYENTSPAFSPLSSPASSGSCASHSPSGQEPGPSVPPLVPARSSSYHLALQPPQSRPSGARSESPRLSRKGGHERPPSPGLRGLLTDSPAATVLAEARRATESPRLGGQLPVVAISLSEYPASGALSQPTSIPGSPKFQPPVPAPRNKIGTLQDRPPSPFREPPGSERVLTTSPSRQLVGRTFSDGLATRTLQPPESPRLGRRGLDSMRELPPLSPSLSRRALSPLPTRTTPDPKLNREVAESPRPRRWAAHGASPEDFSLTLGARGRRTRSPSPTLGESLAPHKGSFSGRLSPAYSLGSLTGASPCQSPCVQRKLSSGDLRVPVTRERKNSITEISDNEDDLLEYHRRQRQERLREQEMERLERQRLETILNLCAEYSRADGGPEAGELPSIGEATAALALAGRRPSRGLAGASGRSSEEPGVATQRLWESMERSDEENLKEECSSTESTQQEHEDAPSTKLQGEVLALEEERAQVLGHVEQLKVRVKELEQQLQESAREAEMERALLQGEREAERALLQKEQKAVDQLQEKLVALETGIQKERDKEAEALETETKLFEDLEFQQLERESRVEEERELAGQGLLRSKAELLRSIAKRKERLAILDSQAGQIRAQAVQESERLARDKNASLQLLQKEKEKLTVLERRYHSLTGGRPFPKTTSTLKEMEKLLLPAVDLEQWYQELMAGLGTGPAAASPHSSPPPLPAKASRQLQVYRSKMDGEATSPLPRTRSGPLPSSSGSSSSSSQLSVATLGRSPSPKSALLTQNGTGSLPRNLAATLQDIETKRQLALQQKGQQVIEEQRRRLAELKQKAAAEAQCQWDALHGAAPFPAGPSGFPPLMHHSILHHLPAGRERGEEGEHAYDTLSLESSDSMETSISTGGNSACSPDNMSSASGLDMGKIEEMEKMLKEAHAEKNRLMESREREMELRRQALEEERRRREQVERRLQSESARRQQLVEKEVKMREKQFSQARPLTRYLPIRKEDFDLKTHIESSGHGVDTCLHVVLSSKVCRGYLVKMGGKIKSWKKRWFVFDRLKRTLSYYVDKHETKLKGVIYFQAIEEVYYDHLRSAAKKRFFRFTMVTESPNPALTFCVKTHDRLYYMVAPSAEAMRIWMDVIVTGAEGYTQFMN
Chain of UniProt Q9NYI0 (Q9NYI0 whole entry, looked up): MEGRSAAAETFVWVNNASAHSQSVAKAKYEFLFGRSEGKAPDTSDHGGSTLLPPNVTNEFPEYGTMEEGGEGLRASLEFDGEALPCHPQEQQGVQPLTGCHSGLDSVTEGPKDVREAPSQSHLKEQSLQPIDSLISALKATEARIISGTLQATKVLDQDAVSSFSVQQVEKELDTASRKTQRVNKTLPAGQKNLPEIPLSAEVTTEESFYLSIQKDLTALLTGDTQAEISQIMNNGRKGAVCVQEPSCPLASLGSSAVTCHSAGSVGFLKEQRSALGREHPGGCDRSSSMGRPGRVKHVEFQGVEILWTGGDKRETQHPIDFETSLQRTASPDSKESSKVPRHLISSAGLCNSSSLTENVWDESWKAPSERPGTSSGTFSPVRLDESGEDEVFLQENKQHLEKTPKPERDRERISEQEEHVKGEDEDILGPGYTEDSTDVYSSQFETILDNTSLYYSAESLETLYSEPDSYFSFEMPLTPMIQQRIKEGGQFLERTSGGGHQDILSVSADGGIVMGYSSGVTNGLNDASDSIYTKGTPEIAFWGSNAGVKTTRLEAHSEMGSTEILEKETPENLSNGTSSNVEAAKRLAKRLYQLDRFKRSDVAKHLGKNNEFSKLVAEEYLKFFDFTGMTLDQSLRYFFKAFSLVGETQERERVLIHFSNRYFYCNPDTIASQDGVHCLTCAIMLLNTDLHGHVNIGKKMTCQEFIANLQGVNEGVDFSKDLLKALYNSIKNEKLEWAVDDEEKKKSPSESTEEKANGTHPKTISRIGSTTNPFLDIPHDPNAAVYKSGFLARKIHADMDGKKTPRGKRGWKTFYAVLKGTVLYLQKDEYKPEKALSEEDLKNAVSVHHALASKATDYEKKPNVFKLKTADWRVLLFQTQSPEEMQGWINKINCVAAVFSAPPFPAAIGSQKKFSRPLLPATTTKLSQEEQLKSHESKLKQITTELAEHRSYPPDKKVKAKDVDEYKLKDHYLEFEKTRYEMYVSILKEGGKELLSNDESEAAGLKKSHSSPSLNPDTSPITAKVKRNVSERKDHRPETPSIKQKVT
Chain of UniProt Q5THK1 (Q5THK1 whole entry, looked up): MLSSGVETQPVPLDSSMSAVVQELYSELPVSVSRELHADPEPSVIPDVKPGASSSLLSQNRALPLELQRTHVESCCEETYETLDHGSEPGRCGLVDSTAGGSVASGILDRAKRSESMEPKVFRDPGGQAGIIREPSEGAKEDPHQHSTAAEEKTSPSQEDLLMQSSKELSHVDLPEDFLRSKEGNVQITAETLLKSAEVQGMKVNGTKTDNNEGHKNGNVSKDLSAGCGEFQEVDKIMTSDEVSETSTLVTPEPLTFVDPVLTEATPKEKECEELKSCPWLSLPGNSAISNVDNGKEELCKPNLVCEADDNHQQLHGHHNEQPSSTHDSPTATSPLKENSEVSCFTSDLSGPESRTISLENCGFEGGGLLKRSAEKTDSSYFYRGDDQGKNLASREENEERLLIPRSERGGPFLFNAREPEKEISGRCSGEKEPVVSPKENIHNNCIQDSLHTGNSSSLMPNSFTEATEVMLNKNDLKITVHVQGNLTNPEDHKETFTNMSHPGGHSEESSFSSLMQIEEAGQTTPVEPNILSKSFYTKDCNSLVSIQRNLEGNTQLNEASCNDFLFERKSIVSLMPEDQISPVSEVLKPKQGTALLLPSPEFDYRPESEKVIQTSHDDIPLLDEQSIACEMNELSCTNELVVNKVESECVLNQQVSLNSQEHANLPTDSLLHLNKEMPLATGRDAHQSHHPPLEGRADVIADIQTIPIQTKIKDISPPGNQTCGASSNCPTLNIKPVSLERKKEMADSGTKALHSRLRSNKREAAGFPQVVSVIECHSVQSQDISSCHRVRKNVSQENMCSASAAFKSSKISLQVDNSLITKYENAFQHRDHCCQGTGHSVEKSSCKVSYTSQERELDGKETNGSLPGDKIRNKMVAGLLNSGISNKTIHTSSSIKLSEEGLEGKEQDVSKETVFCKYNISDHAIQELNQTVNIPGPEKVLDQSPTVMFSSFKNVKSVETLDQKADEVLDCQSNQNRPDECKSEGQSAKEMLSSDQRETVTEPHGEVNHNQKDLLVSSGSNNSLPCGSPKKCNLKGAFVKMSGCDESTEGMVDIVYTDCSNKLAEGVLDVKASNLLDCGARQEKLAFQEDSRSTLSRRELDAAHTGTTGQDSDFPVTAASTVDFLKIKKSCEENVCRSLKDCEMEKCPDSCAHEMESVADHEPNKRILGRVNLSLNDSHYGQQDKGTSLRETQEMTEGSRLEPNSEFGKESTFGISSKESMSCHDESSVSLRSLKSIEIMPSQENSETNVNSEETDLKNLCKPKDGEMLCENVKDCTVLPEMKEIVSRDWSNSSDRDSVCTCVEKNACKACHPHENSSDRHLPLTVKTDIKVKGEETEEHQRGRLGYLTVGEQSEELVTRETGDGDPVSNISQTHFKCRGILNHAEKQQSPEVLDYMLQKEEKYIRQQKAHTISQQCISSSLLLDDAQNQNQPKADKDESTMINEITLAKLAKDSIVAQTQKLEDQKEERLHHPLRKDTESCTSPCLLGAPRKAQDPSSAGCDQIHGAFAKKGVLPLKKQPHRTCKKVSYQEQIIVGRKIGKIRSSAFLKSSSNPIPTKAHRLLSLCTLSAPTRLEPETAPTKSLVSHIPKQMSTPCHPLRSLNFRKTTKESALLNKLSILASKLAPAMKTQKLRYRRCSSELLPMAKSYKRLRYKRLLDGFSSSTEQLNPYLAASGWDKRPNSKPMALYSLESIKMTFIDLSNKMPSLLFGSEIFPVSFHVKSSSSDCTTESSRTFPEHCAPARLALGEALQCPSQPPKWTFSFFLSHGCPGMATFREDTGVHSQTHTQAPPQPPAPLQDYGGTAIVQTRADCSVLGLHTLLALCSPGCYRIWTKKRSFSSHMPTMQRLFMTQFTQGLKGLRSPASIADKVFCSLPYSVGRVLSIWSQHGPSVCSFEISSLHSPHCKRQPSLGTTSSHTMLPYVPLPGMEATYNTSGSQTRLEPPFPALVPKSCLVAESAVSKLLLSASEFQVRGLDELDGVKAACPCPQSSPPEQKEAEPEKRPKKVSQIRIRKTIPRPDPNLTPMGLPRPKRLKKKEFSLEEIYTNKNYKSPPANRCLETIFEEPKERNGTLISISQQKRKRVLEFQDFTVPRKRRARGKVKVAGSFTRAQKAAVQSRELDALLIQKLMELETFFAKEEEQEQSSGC
Chain of UniProt Q14442 (Q14442 whole entry, looked up): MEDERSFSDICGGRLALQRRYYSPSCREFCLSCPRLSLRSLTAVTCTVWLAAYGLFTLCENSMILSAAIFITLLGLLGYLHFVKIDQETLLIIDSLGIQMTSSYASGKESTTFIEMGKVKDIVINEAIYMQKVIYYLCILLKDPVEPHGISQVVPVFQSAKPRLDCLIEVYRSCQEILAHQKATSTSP
Chain of UniProt O43924 (O43924 whole entry, looked up): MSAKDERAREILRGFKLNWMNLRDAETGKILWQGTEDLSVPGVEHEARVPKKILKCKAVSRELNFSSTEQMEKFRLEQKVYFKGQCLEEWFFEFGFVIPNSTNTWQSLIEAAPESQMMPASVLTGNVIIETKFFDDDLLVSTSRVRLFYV
Chain of UniProt Q6EEV4 (Q6EEV4 whole entry, looked up): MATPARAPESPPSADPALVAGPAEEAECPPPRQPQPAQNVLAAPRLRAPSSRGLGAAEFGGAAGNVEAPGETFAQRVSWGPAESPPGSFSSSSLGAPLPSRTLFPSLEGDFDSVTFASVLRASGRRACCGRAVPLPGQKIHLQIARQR

log2 fold change, inactive:
PCNX1 (UniProt Q96RV3) 0.025
PCBP2 (UniProt F8VRH0) -0.235
PPP2R5B (UniProt Q15173) -0.104
PMVK (UniProt Q15126) -0.041
PHLDB1 isoform 2 (UniProt Q86UU1) 0.031
POLR2E (UniProt P19388) 0.031
PSMD8 (UniProt K7ERW6) -0.236
PDE4DIP (UniProt E9PS60) -0.214
PDE6D (UniProt O43924) -0.022
PTP4A3 (UniProt O75365) 0.207
PAN2 (UniProt Q504Q3) -0.128
PSMA3 (UniProt G3V4X5) -0.012
PSMB9 (UniProt P28065) -0.08
PIGH (UniProt Q14442) 0
PDE4A (UniProt P27815) 0.006
PUF60 isoform 2 (UniProt Q9UHX1) 0.135
PRKCE (UniProt Q02156) 0.077
PSD3 (UniProt Q9NYI0) -0.019
POLR2M (UniProt Q6EEV4) 0.017
PSMC3 (UniProt E9PLG2) -0.157
PSMA3 (UniProt H0YJ03) -0.145
PCF11 (UniProt O94913) -0.058

log2 fold change, active:
PRR14L (UniProt Q5THK1) -0.62
